a7 integrin act: activates integrin-mediated alleviation for muscular dystrophy. alpha7betagal myoblasts, beta-gal FDG fluorescence, 48 h. Potency, µM (titrated, usually from 38.3 µM), inactives show at the highest dose activation, hits mostly activators. actives 0.064% (n = 350,000);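 note: potency is the fitted concentration of half-maximal effect; 100% = response of the positive control SU9516; nearly all actives have a fitted effect of over 60% in size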
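alpha7betagal+/- myoblasts (passage 13, 250/well) treated 48 h at 37C with compounds at 1:260 dilution of DMSO stock. Lysed, then beta-galactosidase activity read as FDG fluorescence (ex 480/em 540) after 30 min, with pre-read for autofluorescence.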
PKM2 act: activators of human pyruvate kinase M2. purified PKM2, Kinase-Glo ATP luminescence, activation; response scale: 0% is enzyme alone, no compound. actives 0.34% (n = 260,000). P14618. AID 1631. Potency, µM (titrated, usually from 57.5 µM), for inactives: at the highest dose activation, hits mostly activators; note: potency is the fitted concentration of half-maximal effect; % is set by controls: 0 for no effect and ±100 for the full control effect; nearly all actives have a fitted effect of over 55% in size
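Purified hPK-M2 (>95%) run at intermediate activity with 0.1 mM ADP and 0.5 mM PEP in 50 mM imidazole pH 7.2, KCl, MgCl2; 1 h room temperature. ATP formed read by Kinase-Glo luminescence; normalized to uninhibited and no-enzyme controls.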
USP2a block: USP2a (human) protease inhibition; USP2 core, Ub-CHOP2 coupled fluorogenic reporter, 485/531; actives 0.01% (n = 330,000); O75604; Potency, µM (top dose mostly 38.3 µM), without a hit: top-dose activity change, negative = inhibition, actives largely listed as inhibitors;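 note: potency is the fitted concentration of half-maximal effect; plate controls were DMSO wells for no effect and full inhibition by NEM control for full effect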
Target sequence (O75604 whole entry, looked up): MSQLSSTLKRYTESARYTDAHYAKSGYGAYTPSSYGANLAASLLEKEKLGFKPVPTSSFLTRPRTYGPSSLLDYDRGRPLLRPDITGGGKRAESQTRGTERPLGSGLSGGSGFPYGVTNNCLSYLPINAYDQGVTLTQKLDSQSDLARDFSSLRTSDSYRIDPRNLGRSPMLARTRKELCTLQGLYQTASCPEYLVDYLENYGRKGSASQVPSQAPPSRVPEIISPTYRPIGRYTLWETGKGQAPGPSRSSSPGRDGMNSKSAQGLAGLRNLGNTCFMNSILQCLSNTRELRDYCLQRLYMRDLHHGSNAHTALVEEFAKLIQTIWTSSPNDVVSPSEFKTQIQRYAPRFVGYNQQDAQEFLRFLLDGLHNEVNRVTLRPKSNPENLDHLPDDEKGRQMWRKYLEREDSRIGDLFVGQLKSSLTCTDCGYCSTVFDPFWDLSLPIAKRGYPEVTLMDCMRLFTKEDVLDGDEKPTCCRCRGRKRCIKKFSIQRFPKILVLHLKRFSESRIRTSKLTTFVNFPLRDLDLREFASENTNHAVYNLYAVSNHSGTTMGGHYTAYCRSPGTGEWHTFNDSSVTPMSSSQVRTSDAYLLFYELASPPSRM
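Cell-free coupled assay: 10nM USP2 core preincubated 30min RT with compound in Tris-HCl pH 8.0/CaCl2/CHAPS buffer, then 25nM Ub-CHOP2 and 25nM reporter substrate; fluorescence (Ex 485/Em 531) read after 60min RT, normalized to NEM inhibition, concentration-response curves fitted.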
Pin1 inh: inhibitors of human Pin1. Q13526. Pin1 FP peptide displacement, HiFluor488, 10 min. Potency, µM (highest dose often 115 µM), for inactives: at the top dose activity, negative = inhibition, hits mostly inhibitors. actives 0.009% (n = 390,000); active = well fitted inhibition curve with a large enough effect in the polarisation, with a control signal flat, not every such curve was filed as active; inconclusive = small, poorly fitted or top-dose-only effect, or effect the other way, or a change in a side signal; inactive = no such curve, though single readings can be large or run the other way; the % refers to the polarisation; note: potency is the fitted concentration of half-maximal effect; % is set by controls: 0 for no effect and ±100 for the full control effect
ClpP mod: qHTS Assay for Activators of ClpP; ATP-dependent Clp protease proteolytic subunit (Bacillus subtilis (strain 168)), P80244; purified B. subtilis ClpP, FRET peptide cleavage, 20 min; Potency, µM (top dose mostly 57.5 µM), inactives show at the highest dose activity change, negative = active; actives 1.9% (n = 340,000); AID 651965, 2013; active = well fitted falling curve with a large enough effect; inconclusive = small, poorly fitted or top-dose-only effect; inactive = no such curve, though single readings can be large or run the other way; note: potency is the fitted concentration of half-maximal effect; the source files actives as falling curves though it sought activators and does not explain the sign; nearly all actives have a fitted effect of over 65% in size
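Purified B. subtilis ClpP, 10 microg/mL final in Tris/HCl pH8 with KCl, BSA, glycerol and Tween-20, cleaved an Abz/nitrotyrosine-quenched decapeptide. Fluorescence (ex 320, em 430) was read at 0 and 20 min at room temperature. Delta was normalized to 5.8 microM ADEP and DMSO/no-enzyme controls.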
IL-2 act: IL-2 activation. IL-2 activation reporter assay, cell-based qHTS; stimulated with anti-CD3/CD4/CD28 beads; in transgenic mouse T cells. activation, % (series mostly up to about 46 µM). actives 0.065% (n = 360,000). AID 652025; in the data active = activation above about 50%; inconclusive = mostly about 30% to 49%; note: 0% is about no effect
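Unstimulated transgenic mouse T cells; 60-min compound exposure; bead-based TCR/CD4/CD28 stimulation; 18 h culture, 37 degrees C; dual fluorescence (EGFP, DsRed) plate cytometry.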
Numbers without * were called inactive; ? = inconclusive; nt = not tested or not shown; [ ] = remark or other dose. Hits are enriched below; roughly 1.9% of the tested compounds scored in any of these assays. Unless noted, calls come from the whole dose curve; as a rule, active = well fitted curve in the direction sought with a large enough effect; inconclusive = small, poorly fitted or top-dose-only effect, or another doubt; inactive = no such curve, though single readings can be large; an effect the other way counts as inactive or inconclusive.

SMILES	a7 integrin act	PKM2 act	USP2a block	Pin1 inh	ClpP mod	IL-2 act
Brc1ccc(-c2ccc(/C=N/Nc3nc(N4CCOCC4)nc(N4CCOCC4)n3)o2)cc1	-15%	-4%	0%	1%	nt	-1
CCc1cn([C@H]2C[C@H](O)[C@@H](CO)O2)c(=O)[nH]c1=O	nt	1%	2%	8%	1%	1
O=C(NC1CCCCCC1)C1CCC(CNS(=O)(=O)c2cccc3cccnc23)CC1 (stereo not given)	nt	nt	nt	nt	1%	nt
CCCSc1ccc2nc(-c3ccccc3)cn2c1	28%	-55%	2%	5%	22µM*	0
COC(=O)c1cc2c(=O)n3ccccc3nc2n(Cc2cccnc2)c1=N	1%	nt	nt	?	6.3µM*	5
CN(C)CCCNc1cc(N2CCN(C)CC2)ncn1	nt	nt	nt	nt	-1%	nt
N#C/C(=C\c1cccnc1)C(=O)Nc1cccc(Cl)c1	9%	5.6µM*	0%	11%	1%	1
CN(C)C(CNC(=O)c1cccs1)c1ccco1 (stereo not given)	19%	nt	1%	0%	-2%	1
CCC1(C)Cc2c(sc3nc(NC)n(C)c(=O)c23)CO1 (stereo not given)	6%	-10%	-7%	-4%	14µM*	-4
C=CCc1cc(F)c(S(=O)(=O)N2CCN(S(=O)(=O)c3ccc4c(c3)OCCO4)CC2)cc1F	nt	nt	nt	-13%	nt	nt
CCOC(=O)Nc1sc(C)c(C)c1C(=O)OCC	4%	8%	1%	2%	-5%	0
Cc1ccsc1/C=N/n1cnc2sc(C)c(C)c2c1=O	12%	3%	7%	8%	32µM*	0
CCOC(=O)c1ccc(N2CCN(c3ccc(F)cc3)CC2)c(NC(=O)Nc2cccc(OC)c2)c1	-16%	2%	0%	8%	28µM*	4
CC(=O)NC(Cc1ccc(Cl)cc1)C(=O)NCC(N)C(=O)c1ccccc1 (stereo not given)	nt	nt	nt	nt	0%	nt
CCc1ccc2oc(=O)cc(CN(C)Cc3ccccc3)c2c1	-17%	-5%	1%	1%	16µM*	-1
Cn1cc(C(=O)N2CCN(C(=O)c3ccco3)CC2)c2c3ccccc3n(C)c2c1=O	6%	5%	1%	2%	14µM*	1
CCOC(=O)c1cnn(-c2nc3c(C)cccc3s2)c1C(F)(F)F	-9%	-4%	-1%	-4%	28µM*	0
Nc1ccc2c(c1)[nH]c(=O)c1ccccc12	-16%	nt	nt	7%	20µM*	-1
CCOC(=O)C1CCCN(c2nc3c(S(=O)(=O)c4ccc(CC)cc4)nnn3c3ccsc23)C1 (stereo not given)	nt	nt	nt	17%	32µM*	nt
COC(=O)c1ccc(C(=O)OC)c(NC(=S)N2CCOCC2)c1	?	-1%	2%	2%	32µM*	6
CCOc1ccc(CCNC(=O)CCc2nc(-c3ccc(OC)cc3)no2)cc1OCC	8%	-18%	2%	1%	25µM*	-1
CCc1cc2c(N=Nc3c(O)[nH]c4ccccc34)ncnc2s1	-18%	-8%	2%	?	-1%	68*
CCN(CC)CCCNc1nc2cc(OC)c(OC)cc2c2nc(-c3ccccc3)nn12	-70%	0%	-2%	2%	32µM*	-3
Cc1cccc(N2CCN(CC(O)COCc3cccs3)CC2)c1C (stereo not given)	5%	-2%	0%	4%	22µM*	0
Cc1nc2c(cnn2-c2ccccc2)c(=O)n1/N=C/c1ccccc1	10µM*	-2%	1%	13%	-1%	-1
SMILES	a7 integrin act	PKM2 act	USP2a block	Pin1 inh	ClpP mod	IL-2 act
CCC(C)(C)n1nnnc1CN(Cc1ccc(Cl)cc1)Cc1ccco1	0%	2%	2%	17%	-1%	-5
CCOc1ccccc1C(=O)N(C)Cc1cc2cc(OC)ccc2[nH]c1=O	-7%	-2%	-1%	1%	32µM*	0
COCc1c(Br)c(C)[nH]c(=O)c1C#N	28%	0%	-1%	-10%	14µM*	1
O=c1c2ccccc2c(C=Nc2ccccc2O)c(O)n1-c1nccs1	-18%	-5%	20%	?	-1%	64*
COc1cc2nc(N3CCCN(C)CC3)nc(N)c2cc1OC	nt	nt	nt	nt	3%	nt
Cc1ccc(Cl)cc1NS(=O)(=O)c1cc2c(cc1F)NC(=O)CC2	nt	nt	nt	-7%	nt	nt
O=S(=O)(c1ccccc1)c1nc(-c2cccs2)oc1NCC1CCCO1 (stereo not given)	31%	-20%	0%	-1%	25µM*	-2
CCCCc1cc(=O)oc2cc(C)cc(O)c12	-1%	0%	1%	-9%	-4%	-3
Cc1cnc(NC(=O)c2cc(S(=O)(=O)N(C)C)ccc2N2CCCC2)s1	-37%	nt	1%	-3%	nt	0
O=C(COc1ccc([N+](=O)[O-])cc1)N(Cc1ccccc1)Cc1ccccc1	15%	0%	-4%	-3%	32µM*	0
COC(=O)C[C@H]1c2cc(F)ccc2S(=O)(=O)N1C1CC1	nt	nt	nt	nt	0%	nt
Cc1cccc(S(=O)(=O)c2c(N)n(/N=C/c3ccco3)c3nc4ccccc4nc23)c1	-17%	21%	0%	?	3.5µM*	1
O=S(=O)(c1cccc(Br)c1)N1CCN(S(=O)(=O)c2ccc3c(c2)OCCO3)CC1	nt	nt	4%	8%	nt	1
Cc1c(P(=S)(c2ccccc2)c2ccccc2)c2ccccc2n1CCCc1ccccc1	nt	nt	nt	-3%	nt	nt
C=CCOc1c(CNc2ccc(C(=O)O)cc2)cccc1OC	15%	0%	2%	-1%	-11%	11
CC(C)c1ccc(S(=O)(=O)c2nnn3c2nc(N2CCOCC2)c2sccc23)cc1	nt	nt	nt	7%	-28%	nt
COc1ccc(C(=O)N2CCN(c3ccc(N4CCOCC4)nn3)CC2)cc1OC	10%	nt	1%	0%	25µM*	-1
O=C(O)CCc1ccc(-c2ccc(Cl)cc2)n1CCC(=O)O	0%	4%	-1%	?	-5%	1
CC(=O)Nc1sc2c(c1-c1ccco1)CCNC2	nt	nt	nt	-20%	nt	nt
